Measurements taken from PubChem BioAssay (NCI).
The panel holds about 83,000 compounds, 20% with a hit somewhere; the sample as a whole holds those more often.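 How to read the values: 0–100, growth inhibition (40 = 60% inhibited); 0, no net growth; -100 to 0, cell death (-40 = 40% of starting cells died; -100 = all dead).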 Unmarked numbers belong to inactive results. Active and inactive are the calls of the source. The calls were made as follows: active = growth percent below 10; inactive = the rest.

Columns and labels:
Test in all cases: NCI-60 one-dose screen, 48 h (100 = growth as untreated, 0 = no growth, -100 = all killed)
Conditions in all cases: 10 µM
[1] = tested on: HT29 colon
[2] = tested on: SNB-75 CNS
[3] = tested on: SNB-19 CNS
[4] = tested on: U251 CNS
[5] = tested on: PC-3 prostate
[6] = tested on: SK-MEL-5 melanoma
[7] = tested on: UACC-62 melanoma
[8] = tested on: LOX IMVI melanoma
[9] = tested on: SK-MEL-28 melanoma
[10] = tested on: SK-MEL-2 melanoma
[11] = tested on: EKVX NSCLC
[12] = tested on: SN12C renal
[13] = tested on: UO-31 renal
[14] = tested on: TK-10 renal
[15] = tested on: ACHN renal
[16] = tested on: CAKI-1 renal
[17] = tested on: A498 renal
[18] = tested on: CCRF-CEM leukemia
[19] = tested on: MOLT-4 leukemia
[20] = tested on: SR leukemia

SMILES	growth [1]	growth [2]	growth [3]	growth [4]	growth [5]	growth [6]	growth [7]	growth [8]	growth [9]	growth [10]	growth [11]	growth [12]	growth [13]	growth [14]	growth [15]	growth [16]	growth [17]	growth [18]	growth [19]	growth [20]
Nc1nccc(Nc2ccccc2)n1	121%	90.9%	116%	104%	102%	107%	105%	109%	116%	117%	107%	119%	94.7%	122%	100%	118%	97.3%	89.8%	96.3%	102%
COc1ccc(/C(=C2\O[C@@H]([C@H]3COC(C)(C)O3)[C@H]3OC(C)(C)O[C@@H]23)c2cc(OC)c(OC)c(OC)c2)cc1O	107%	6.11% (active)	47.4%	46.2%	30.6%	59.6%	93.2%	36.9%	59.6%	103%	90.2%	57.7%	49.1%	109%	44.7%	93%	63.3%	47.9%	59.9%	25.4%
COc1ccc2c(c1)C(=O)c1c-2c(OCCN2CCCCC2)nc2ccc(OC)cc12	1.76% (active)	20.8%	32.3%	12%	43.3%	22.1%	20.6%	-52.9% (active)	72.3%	7.82% (active)	39.6%	20%	-6.08% (active)	41.1%	9.5% (active)	-11.5% (active)	53.7%	14.3%	8.36% (active)	2.46% (active)
CCN(CC)CCC(CNc1c(C)cnc2cc(Cl)ccc12)c1ccc(Cl)c(Cl)c1 (configuration not stated)	11.6%	59.2%	71.7%	46.4%	49.4%	-92.3% (active)	-48.5% (active)	37.8%	-75.3% (active)	107%	73.5%	59.1%	44.5%	94.4%	54.8%	62.1%	24.6%	30.3%	25.2%	-19.1% (active)
NC(=O)SCC(=O)Nc1ccc(S(N)(=O)=O)cc1	107%	96.3%	104%	104%	100%	102%	89%	97%	113%	111%	112%	95.6%	86.4%	106%	112%	104%	100%	106%	113%	110%
Nc1ccn(C2CC(O)C(CO)O2)c(=O)n1 (configuration not stated)	110%	97.5%	99.7%	105%	99.4%	105%	100%	104%	120%	87.8%	102%	108%	96.4%	148%	104%	99.4%	124%	116%	104%	92.7%
CCN(CC)CCCOCCCNc1cc(OC)cc2cccnc12	96.1%	94.7%	91.4%	91.5%	86.6%	96.4%	82.1%	90.2%	103%	107%	96.4%	87.7%	95.7%	137%	97.5%	103%	72%	90.9%	105%	100%
O=C(CC(C(=O)c1ccccc1)N1CCOCC1)c1ccccc1 (configuration not stated)	92.4%	101%	95.6%	88%	99.4%	95.5%	87.7%	88.4%	92.2%	102%	99.2%	87.3%	89.9%	90.8%	97.3%	100%	89.9%	9.08% (active)	45.7%	28.5%
COc1ccc(-c2nnc(-c3c(-c4ccccc4)nc4ncccn34)o2)cc1OC	102%	74.1%	100%	101%	97.9%	95.4%	102%	102%	112%	96.3%	114%	97.3%	79%	111%	88.8%	103%	117%	96.7%	93.1%	81.1%
CSc1cc(SC)ncn1	97.3%	94.2%	91%	108%	91%	104%	93.7%	105%	102%	100%	107%	94.4%	86.7%	94%	107%	106%	98.8%	94%	105%	98.2%
Oc1[nH]c2cc(Cl)ccc2c1/C=c1/ccc2c(c1)N=C(c1cc(F)cc(F)c1)N=2	3.28% (active)	-21.5% (active)	64.5%	20.7%	13%	15.5%	36.4%	37.7%	40.1%	20.4%	57.2%	64%	43.3%	58.8%	46.3%	17.1%	0.502% (active)	9.33% (active)	8.56% (active)	11.4%
COc1ccc(-c2nc3ncccn3c2-c2nnc(-c3ccc(F)cc3)o2)cc1	107%	94.7%	96.9%	106%	92.8%	91.8%	91.1%	87.7%	99.5%	111%	96%	91%	79.2%	113%	97.6%	100%	81%	94.4%	97.1%	108%
Cc1ccc2oc3nc(C)c(C(=O)NCc4ccccc4)cc3c(=O)c2c1	95%	88%	83.2%	79%	93.5%	76.9%	25.6%	68.8%	78.1%	8.63% (active)	77.1%	96.5%	63%	87.2%	63.8%	60.3%	104%	76.4%	64.3%	79.9%
CC(C)(C)NC/C(=C\c1ccccc1)C(=O)c1ccccc1	-46.1% (active)	26.9%	66.1%	-18.1% (active)	0.348% (active)	-66.9% (active)	-79.3% (active)	-77% (active)	-29.2% (active)	-64.3% (active)	24.7%	-45.8% (active)	-83.3% (active)	0.816% (active)	-50.9% (active)	-7.54% (active)	64.4%	10.7%	10.3%	-1.67% (active)
COc1ccc(NC(=O)CSc2nc3ccccc3c(=O)n2CCc2ccccc2)cc1	110%	28.7%	59.4%	71.4%	106%	86.6%	89.8%	92.9%	91.6%	121%	75.2%	79%	90.2%	109%	93.4%	87.5%	101%	–	–	–
c1ccc(C(NC2CC3CCC2C3)c2ccccc2)cc1 (configuration not stated)	85.8%	93.5%	99%	91.9%	97.2%	99.7%	87.2%	95.3%	110%	89.6%	96.8%	94%	65%	95.9%	98.9%	87.7%	116%	87.6%	94%	90.2%
